Bioassay records (PubChem BioAssay)
FadD28 FP inh – inhibitors of FadD28 bisubstrate probe binding, primary screen, biochemical, fluorescence polarization, single point | inhibition, % at 12.5 µM | 360,000 tested, 0.22% active; in the data active means inhibition above about 8.5%, passing the limit was not always enough; inconclusive means no clear call, values can overlap the other calls
Rv3671c inh – Rv3671c serine protease inhibitors, primary screen, biochemical, fluorescence polarization, M. tuberculosis H37Rv; inhibition, % at 5.96 µM; AID 2606, 2010; 320,000 tested, 0.048% active; in the data active means inhibition above about 38%;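 further: extracellular domain of Rv3671c used as enzyme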
Target sequence (P9WHR9 whole entry, looked up, the tested form may be a part): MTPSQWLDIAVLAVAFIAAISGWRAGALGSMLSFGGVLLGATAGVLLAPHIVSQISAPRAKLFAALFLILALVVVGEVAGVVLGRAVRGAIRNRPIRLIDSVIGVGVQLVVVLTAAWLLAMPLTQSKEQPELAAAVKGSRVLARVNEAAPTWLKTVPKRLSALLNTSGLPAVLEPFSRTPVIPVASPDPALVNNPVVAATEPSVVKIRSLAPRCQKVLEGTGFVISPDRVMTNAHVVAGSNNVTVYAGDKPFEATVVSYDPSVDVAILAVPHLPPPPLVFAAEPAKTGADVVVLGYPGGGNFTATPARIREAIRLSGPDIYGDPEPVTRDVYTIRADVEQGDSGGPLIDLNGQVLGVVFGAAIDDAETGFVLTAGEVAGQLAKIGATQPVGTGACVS
FBA Mtb inh – Mtb FBA enzyme inhibitors, primary screen, biochemical, fluorescence, strain H37Rv; Fructose-bisphosphate aldolase (Mycobacterium tuberculosis (strain ATCC 25618 / H37Rv)), …; purified M. tuberculosis FBA, fluorescence read-out; inhibition, % at 1 µM; 360,000 tested, 2.3% active; in the data active means inhibition above about 27%
GDH-TPI counter – GDH-TPI coupling enzyme inhibitors, primary screen, artefact control for M. tuberculosis FBA inhibitor project, biochemical, absorbance, full deck | GDH-TPI coupled enzyme counterscreen, NADH absorbance | inhibition, % at 4.8 µM | 360,000 tested, 1.2% active; in the data active means inhibition above about 30%
Mtb betalactam – beta-lactam sensitization of Mtb H37Rv, H37Rv | M. tuberculosis H37Rv growth with meropenem, percent inhibition | inhibition, % at 25 µM | 330,000 tested, 0.27% active; call rule not given here;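 further: growth measured after seven days incubation then overnight dye step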
UGM FP inh – M. tuberculosis UGM enzyme inhibitors, primary screen, biochemical, fluorescence polarization, single point; 320,000 tested, 0.06% active; AID 504406, 2011; purified UGM, fluorescence polarization probe displacement; inhibition, % at 10 µM; UDP-galactopyranose mutase (Mycobacterium tuberculosis (strain ATCC 25618 / H37Rv)), …; in the data active means inhibition above about 10%, passing the limit was not always enough; inconclusive means no clear call, values can overlap the other calls
Hits are given with their value; . = inactive; ? = inconclusive; / = not tested or not shown; + = active, no number. In the library only some 3.7% were active in any assay of this set; here they are far more common.

SMILES | FadD28 FP inh | Rv3671c inh | FBA Mtb inh | GDH-TPI counter | Mtb betalactam | UGM FP inh
CCN(CC)CCNC(=O)c1cc2c(-c3ccc(Cl)cc3)nn(C)c2s1 | . | . | 135.8 | . | . | /
CC1CCCC(NC(=O)COC(=O)c2cc(=O)[nH]c3ccccc23)C1C (stereo not drawn) | . | . | . | . | . | .
FC(F)(F)c1cc(-c2ccc(Cl)cc2)nc2ncnn12 | . | . | 142 | . | . | .
COc1ccc(-c2c[n+](CC(=O)c3ccccc3)c3n2CCCCC3)cc1 | . | . | . | . | . | .
O=c1cc(-c2cccc(F)c2)oc2ccccc12 | . | / | . | . | / | /
COc1ccc(-c2oc3cccnc3c2C#CC2(O)CCCCC2)cc1 | . | . | + | 34 | . | .
Nc1cc2sc(-c3ccc(C(=O)O)cc3)nc2cc1Cl | . | . | 138.6 | . | . | .
Cc1ccc(C2=NNC(c3cccc(F)c3)S2)cc1 (stereo not drawn) | . | . | . | . | . | .
O=c1sc(/C=N/Nc2ccccc2)c(Cl)n1Cc1ccccc1 | . | . | . | 86 | . | .
c1ccc(CCNc2cnccn2)cc1 | . | . | + | . | . | .
CCN(CC)S(=O)(=O)c1cccc(-c2cn3cccnc3n2)c1 | . | . | 181 | . | . | .
Cc1cc(C)cc(N(CC(=O)NC2CCCCC2)C(=O)CNC(=O)c2ccco2)c1 | . | . | . | . | . | .
Cn1c(CN2CCN(CCO)CC2)c(C#N)c2ccccc21 | . | . | . | 30.6 | . | .
Cc1ccc2nc(/C(C#N)=C\c3cc(O)ccc3[N+](=O)[O-])[nH]c2c1 | . | . | . | . | . | .
O=C(NC1CC1)c1ccc2c(c1)N(Cc1ccccc1)CCS2 | . | . | 161 | . | . | .
COc1cc(/C=C(\C#N)C(N)=O)ccc1OCc1c(C)no[n+]1[O-] | . | . | . | 31 | . | .
Cc1cc(-c2nc3ncccc3o2)ccc1N | . | . | + | 45 | . | .
OCCNCc1cccc(-c2ccccc2)c1O | . | / | . | . | / | /
C=CCOc1c(OC)cc(/C=N/Nc2cccc(C(=O)O)c2)c(Br)c1Br | 16 | . | . | . | . | .
CCc1noc(C)c1C(=O)NNC(=O)COc1ccc(C)cc1 | 20 | . | . | . | . | .
CCC(=O)c1ccc(OCC(=O)Nc2cccc(S(=O)(=O)N3CCCCCC3)c2)cc1 | 13 | / | . | . | / | /
OC(c1cc(F)cc(Cl)c1)c1ncc(-c2ccc3ccccc3c2)[nH]1 (stereo not drawn) | . | / | . | . | / | /
CCC(C)NC(=O)c1cc2cc3ccc(OC)cc3nc2o1 (stereo not drawn) | . | . | + | . | . | .
Cc1noc(C)c1COC(=O)c1ccc(-c2nc3ccccc3s2)s1 | . | . | . | . | . | .
COc1ccc(-c2c(C#Cc3ccsc3)c3cc(-c4ccc5cc[nH]c5c4)ccc3n2C)cc1 | . | . | . | . | . | .
SMILES | FadD28 FP inh | Rv3671c inh | FBA Mtb inh | GDH-TPI counter | Mtb betalactam | UGM FP inh
O=C(COC(=O)Cc1c(F)cccc1Cl)Nc1ccc2[nH]c(=O)[nH]c2c1 | . | . | . | . | . | .
CCOC(=O)C1CCCN(C(=O)c2ccc(-c3ccc([N+](=O)[O-])cc3)o2)C1 (stereo not drawn) | . | . | . | . | . | .
COc1cc(/C=N/NC(=O)Cc2nnc(N)s2)cc(OC)c1OC | . | . | . | . | . | .
O=c1cc(-c2ccccc2)c2ccc(O)cc2o1 | . | . | . | . | . | .
Cc1cccc(C)c1NC(=O)Nc1nc(CN(C)C)cs1 | . | / | . | . | / | /
CCNC(=O)C1(C)CCCN(C(=O)CCc2cccs2)C1 (stereo not drawn) | . | / | . | . | / | /
O=C(NCCO)c1ccc2[nH]c3c(c2c1)CCCC3 | . | . | . | . | . | .
COc1ccc(OC)c(C(O)c2ncc(-c3cccc4ccccc34)[nH]2)c1 (stereo not drawn) | . | / | . | . | / | /
COc1cc(/C=C(\C#N)c2nc3ccc(C)cc3[nH]2)cc([N+](=O)[O-])c1O | 29.9 | / | . | . | / | /
N#C/C(=C(/O)CN1CCOCC1)c1nc2ccccc2s1 | . | . | . | 39 | . | .
COc1ccc(CCNC(=O)Nc2ccc3c(c2)c(=O)n(C)n3CC=C(C)C)cc1OC | . | / | 148 | . | / | /
CC(/C=N/n1c(-c2n[nH]c3c2CCC3)n[nH]c1=S)=C\c1ccco1 | . | . | . | 45 | . | .
COc1cc(/C=N/NC(=O)c2cc(-c3ccccc3Cl)nc3ccccc23)cc(OC)c1O | . | . | . | 39 | . | .
N#C/C(=C(/O)c1ccco1)c1nc2ccccc2s1 | . | . | . | 56 | . | .
Cc1ccc(-c2csc(C(O)c3cccc(Cl)c3)n2)cc1C (stereo not drawn) | . | / | . | . | / | /
O=C(NC1CCCCC1)c1cccc2c1C(=O)c1ccc(N3CCC(Cc4ccccc4)CC3)cc1S2(=O)=O | . | . | . | . | . | 19
CCC1=NN2C(=N)/C(=C\c3cccn3-c3ccc(OC)cc3)C(=O)N=C2S1 | . | . | . | . | . | 14
Cc1cccc(C(=O)Nc2sc(-c3ccccc3)cc2C(=O)O)c1 | 24 | . | . | . | . | .
CC1(C(=O)NS(=O)(=O)c2ccccc2Cl)CCN1C(=O)Cc1ccc(Cl)cc1Cl (stereo not drawn) | . | / | . | . | / | /
O=C(CNC(=O)OCc1ccccc1)Oc1ccc2ccc(=O)oc2c1 | . | . | + | . | . | .
CCOC(=O)CSC1=Nc2ccccc2C2=NC(CC(=O)NCc3cccs3)C(=O)N12 (stereo not drawn) | . | . | . | . | . | .
CCN1C[C@@H]2[C@@H]3C(=O)N(Cc4ccccc4)C(=O)[C@@H]3[C@](C)(C(=O)OC)N2C1=NC | . | / | . | . | / | /
Cc1csc(-c2cc(C(=O)NCc3ccc(F)cc3)n[nH]2)c1 | . | / | . | . | / | /
CN(C)c1ccc(/C=C2\C(=O)NC(=O)N(CCc3ccc(F)cc3)C2=O)cc1 | 24.6 | . | . | 46.9 | . | .
O=C(O)c1ccc(/C=N\Nc2ccccn2)cc1 | . | . | . | 54 | . | .
CN1C[C@H](CO)C=C2c3cccc4[nH]cc(c34)C[C@H]21 | . | . | 172 | . | . | .
COc1ccc(-c2cc(=O)oc3cc(OCc4nn[nH]n4)ccc23)cc1 | . | . | . | 36 | . | .
